Assay results as given in the supplement of paper PMC7156485.
Values joined by “and” are separate entries in the source; they are usually repeats but may differ in a detail not shown here. Identical values can stand only once. ± gives the standard deviation of the averaged measurements.

Assays:
Conditions in all cases: concentration: 10 µM; 24 h
HCC1569 [1] = assay: cell number relative to DMSO (% of DMSO); higher = more cells (less growth inhibition / toxicity)
In short: (§1)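 HCC1569 and TDF cells (800 per well, 384-well plates, RPMI with 10% FBS) were treated with compounds at 10 µM for 24 h at 37 °C, in triplicate. Cells were fixed in 3.7% formaldehyde and stained with a rabbit anti-H1.0 antibody, an AlexaFluor 647 secondary and DAPI; six fields per well were imaged at ×10. H1.0 nuclear intensity or cell number is expressed as percent of the plate DMSO control, taking the median of replicates. HCC1569 values were smoothed for positional effects.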

TDF [2] = assay: as above
In short: as §1

TDF [3] = assay: H1.0 immunofluorescence intensity relative to DMSO (% of DMSO); higher = stronger H1.0 induction, active = 120 or more
In short: as §1

HCC1569 [4] = assay: H1.0 immunofluorescence intensity relative to DMSO (% of DMSO); higher = stronger H1.0 induction, active = 140 or more
In short: as §1
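Throughout, for H1.0 immunofluorescence intensity relative to DMSO: TDF is a line of transformed human dermal fibroblasts of mesenchymal origin.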
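Throughout, for cell number relative to DMSO: TDF denotes transformed human dermal fibroblasts of mesenchymal origin.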

SMILES | cell number (HCC1569 [1]) | cell number (TDF [2]) | H1.0 immunofluorescence intensity (TDF [3]) | H1.0 immunofluorescence intensity (HCC1569 [4])
Cl.NN=C(N)N [Aminoguanidine hydrochloride] | 105 | 109 | 93.8 (inactive) | 94.2 (inactive)
CCCN1CCCC(c2cccc(O)c2)C1.Cl (stereo not drawn) [R(+)-3PPP hydrochloride] | 104 | 106 | 88.2 (inactive) | 103 (inactive)
COC1=CC(=O)OC(C=Cc2ccc3c(c2)OCO3)C1 (stereo not given) [Methysticin] | 106 | 106 | 90.6 (inactive) | 89 (inactive)
CC1=C2C3OC(=O)C(C)C3CCC2(C)C=CC1=O (stereo not given) [Santonin] | 103 | 97.9 | 95.5 (inactive) | 92.6 (inactive)
CC(C)c1cc2c(c(O)c1O)C1(C(=O)O)CCCC(C)(C)C1CC2 (stereo not given) [Carnosic acid] | 96.8 | 99.9 | 95.3 (inactive) | 103 (inactive)
CC12CCC(O)CC1CCC1C2CCC2(C)C(C(=O)CO)CCC12 (stereo not drawn) [3-alpha,21-Dihydroxy-5-alpha-pregnan-20-one] | 102 | 89 | 98.8 (inactive) | 87 (inactive)
C=CCN1CCC23c4c5ccc(O)c4OC2C(=NN=C2CCC4(O)C6Cc7ccc(O)c8c7C4(CCN6CC=C)C2O8)CCC3(O)C1C5 (stereo not given) [Naloxonazine] | 99.6 | 89 | 105 (inactive) | 117 (inactive)
CCC(C)C1OC2(C=CC1C)CC1CC(CC=C(C)C(OC3CC(OC)C(OC4CC(OC)C(O)C(C)O4)C(C)O3)C(C)C=CC=C3COC4C(O)C(C)=CC(C(=O)O1)C34O)O2 (stereo not given) [Abamectin] | 101 | 94.4 | 101 (inactive) | 103 (inactive)
CC(C(O)CCC(C)(C)O)C1CCC2(O)C3=CC(=O)C4CC(O)C(O)CC4(C)C3CCC12C (stereo not given) [Ecdysone] | 103 | 112 | 90.8 (inactive) | 88.8 (inactive)
CN(C)C(=O)Oc1cccc([N+](C)(C)C)c1 [Neostigmine] | 104 | 112 | 96.8 (inactive) | 101 (inactive)
CCOP(=O)(OCC)C(C)NC(=O)N(CCCl)N=O (stereo not given) | 100 | 80.1 | 102 (inactive) | 90.6 (inactive)
CCN(CC)c1ncnc2c1ncn2C1OC(COP(=O)([O-])OP(=O)([O-])C(Br)(Br)P(=O)([O-])O)C(O)C1O.[Na+].[Na+].[Na+] (stereo not given) | 102 | 101 | 92.6 (inactive) | 96.5 (inactive)
Br.Br.CN(C)CCN(C)CCc1ccc(Cl)c(Cl)c1 | 96.6 | 102 | 102 (inactive) | 110 (inactive)
CC12CCC3C(CCC4CC(O)CCC43C)C1CCC2=O (stereo not given) [Androsterone] | 95 | 113 | 91.7 (inactive) | 107 (inactive)
O=C(O)c1nn(Cc2ccc(Cl)cc2Cl)c2ccccc12 [Lonidamine] | 107 | 96.2 | 94.3 (inactive) | 92.3 (inactive)
Ic1ccccc1CNC1C2CCN(CC2)C1C(c1ccccc1)c1ccccc1.O=C(O)C(=O)O [L-703,606 oxalate] | 85.3 | 91.8 | 114 (inactive) | 128 (inactive)
O=C1NC(=O)c2c1c1c3ccccc3n3c1c1c2c2ccccc2n1C1CCC3O1 | 77.9 and 77.4 | 74.9 and 76.9 | 105 (inactive) and 100 (inactive) | 126 (inactive) and 107 (inactive)
NC(CCCCCP(=O)(O)O)C(=O)O (racemic) | 102 | 105 | 96.9 (inactive) | 98.4 (inactive)
C=C(C)C1CNC(C(=O)O)C1CC(=O)O (stereo not given) [Kainic acid] | 103 ± 3.2 | 108 ± 3 | 92.5 (inactive) | 88.9 (inactive)
CN1CCN(c2ccc3ccccc3n2)CC1.O=C(O)C=CC(=O)O.O=C(O)C=CC(=O)O [Quipazine, N-methyl-, dimaleate] | 102 | 104 | 93 (inactive) | 89.8 (inactive)
COc1ccc(C(=O)c2c(C)n(CCN3CCOCC3)c3ccccc23)cc1 [Pravadoline] | 110 | 96.5 | 98.4 (inactive) | 93.3 (inactive)
CC1(O)CC23CC(O)C4(O)C(CC(O)C4(C)C)C(C)(O)C2CCC1C3O (stereo not given) [Grayanotoxin III] | 99.6 | 102 | 91.9 (inactive) | 88.2 (inactive)
CC1CCCC(O)CCCCCc2cc(O)cc(O)c2C(=O)O1 (stereo not given) | 102 | 93.5 | 91.8 (inactive) | 99.2 (inactive)
CS(=N)(=O)CCC(N)C(=O)O [L-Methionine sulfoximine] | 103 | 94 | 92.5 (inactive) | 98.4 (inactive)
Cc1cc(C(=O)CN2CCCC2)c(C)n1-c1ccc(F)cc1 | 99 | 102 | 99.9 (inactive) | 94.1 (inactive)
